Screening results from PubChem.
CYP2C9 activ: CYP2C9 (human) activation; P11712; recombinant CYP2C9, luciferin-H conversion, luminescence; hits give high values; factor 1 = untreated enzyme, 0 = blocked; activation factor at 5 µM; 1.4% of 96,000 active; AID 1024;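 active means activation factor of 2 or more for CYP2C9 at a 5 µM dose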;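 further: 0 = sulfaphenazole-blocked wells and 1 = vehicle-only wells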
Cav32 inh: human Cav3.2 channel inhibition, primary screen; 4% of 100,000 active; B-score at 10 µM; Cav3.2-expressing cells, Fluo-4 calcium fluorescence FDSS; hits give low values;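 active means single-dose well whose peak fluorescence ratio is a statistical outlier from its plate by either plate-standardised score or position-corrected B-score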
CYP2C19 inh: blocks human cytochrome P450 2C19; CYP2C19 Supersomes, luciferin-H EGE luminescence, 30 min; inhibition, % at 5 µM; 21% of 96,000 active; AID 778;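 active means CYP2C19 inhibition above a set limit at 5 µM in the primary screen, cut at about 50% in these data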;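 further: plate controls were negative control wells for no effect and 2.5 mM tranylcypromine positive control for full effect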
Target sequence (P33261 whole entry, looked up): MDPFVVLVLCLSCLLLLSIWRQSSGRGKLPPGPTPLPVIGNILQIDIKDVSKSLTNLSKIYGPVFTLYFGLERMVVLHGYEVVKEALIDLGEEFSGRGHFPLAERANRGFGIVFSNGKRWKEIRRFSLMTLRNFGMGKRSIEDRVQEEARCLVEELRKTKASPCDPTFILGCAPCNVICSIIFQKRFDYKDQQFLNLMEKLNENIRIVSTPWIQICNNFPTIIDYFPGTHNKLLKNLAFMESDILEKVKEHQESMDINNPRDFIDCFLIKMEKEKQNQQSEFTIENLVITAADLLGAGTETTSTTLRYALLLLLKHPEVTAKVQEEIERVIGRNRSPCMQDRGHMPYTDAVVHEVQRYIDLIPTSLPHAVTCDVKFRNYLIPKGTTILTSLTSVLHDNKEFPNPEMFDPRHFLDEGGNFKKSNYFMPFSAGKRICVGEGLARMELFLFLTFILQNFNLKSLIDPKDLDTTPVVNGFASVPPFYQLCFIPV
CYP2C19 activ: activators of human cytochrome P450 2C19 | P33261 | recombinant CYP2C19, luciferin-H EGE luminescence; hits give high values; 0 = fully inhibited enzyme, 1 = untreated enzyme | activation factor at 5 µM | 96,000 tested, under 10 active | AID 1025;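 active means activation factor of at least 2 at 5 µM in the primary screen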;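 further: 0 = wells with 2.5 mM tranylcypromine and 1 = vehicle-only wells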
CYP2C9 inh: human CYP2C9 inhibition; P11712; CYP2C9 Supersomes, luciferin-H conversion, luminescence; inhibition, % at 5 µM; 20% of 96,000 active;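 active means blocking of liver enzyme CYP2C9 beyond about 50% at 5 µM, limit read from the data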
* = called active by the depositor. Most compounds without a hit are left out; they make up all but 27% or so of the library.

COc1ccc(NC(=O)CSC2=C(C#N)C(c3ccco3)C3=C(CCCC3=O)N2)c(OC)c1 (centres undefined) was read as CYP2C9 activ 0.1, Cav32 inh 0.295, CYP2C19 inh 92.7*, CYP2C19 activ 0.1 and CYP2C9 inh 85.1*.
For CC(C)C(NS(=O)(=O)c1cccc2nsnc12)C(=O)NCc1ccc2c(c1)OCO2 (centres undefined) the results were CYP2C9 activ 0.4, Cav32 inh 0.038, CYP2C19 inh 44.1, CYP2C19 activ 0.6 and CYP2C9 inh 58.7*.
For Cc1noc(C)c1C(c1ccccc1)c1ccccc1 the results were CYP2C9 activ 0.2, Cav32 inh -0.715, CYP2C19 inh 94.4*, CYP2C19 activ 0.1 and CYP2C9 inh 76.2*.
O=C(CN1C(=O)C2C3C=CC(C3)C2C1=O)NCc1ccc2c(c1)OCO2 (centres undefined) was read as CYP2C9 activ 0.9, Cav32 inh -0.726, CYP2C19 inh 27.3, CYP2C19 activ 0.7 and CYP2C9 inh 14.9.
Cc1oc(-c2cccs2)nc1CSCC(=O)NC1CC1 was read as CYP2C9 activ 1, Cav32 inh 1.55, CYP2C19 inh 6.8, CYP2C19 activ 0.9 and CYP2C9 inh 4.9.
`CCN(CC)S(=O)(=O)c1ccc(F)c(C(=O)NCCC(C)C)c1` gave Cav32 inh 0.22.
For CCOC(=O)c1c(N)ssc1=S the results were CYP2C9 activ 0.3, Cav32 inh 0.45, CYP2C19 inh 26.5, CYP2C19 activ 0.7 and CYP2C9 inh 66.5*.
For Cc1cc(C)c2c(=O)c3c(oc2c1)C(=O)N(CCO)C3c1cccc(O)c1 (centres undefined) the results were CYP2C9 activ 0.5, Cav32 inh 0.351, CYP2C19 inh 50.3*, CYP2C19 activ 0.5 and CYP2C9 inh 53.5*.
Screening COC(=O)c1ccc2c(c1)C(C)(C)C(/C=C/c1ccc(O)cc1)=[N+]2C returned CYP2C9 activ 0, Cav32 inh -4.41, CYP2C19 inh 94.7*, CYP2C19 activ 0.1 and CYP2C9 inh 98.6*.
For Cc1ccc(C(=O)NCC2CCCO2)cc1N1CCCC1=O (centres undefined) the results were CYP2C9 activ 1.1, Cav32 inh -1.02, CYP2C19 inh -4.3, CYP2C19 activ 1 and CYP2C9 inh -5.9.
For CCCCS(=O)(=O)NC1=NCN(CCOC(=O)c2ccccc2)CN1 the results were Cav32 inh 0.53.
COc1ccccc1N1CCN(C(c2ccc(F)cc2)c2nnnn2C(C)C)CC1 (centres undefined) was read as CYP2C9 activ 0.5, CYP2C19 inh 51.7*, CYP2C19 activ 0.5 and CYP2C9 inh 46.0.
`COc1ccc(CNC(=O)c2ccc3nccnc3c2)cc1` gave CYP2C9 activ 1, Cav32 inh 0.703, CYP2C19 inh 7.7, CYP2C19 activ 0.9 and CYP2C9 inh 1.6.
Screening CC1=C(C(=O)Nc2ccccc2)C(c2ccco2)C(C#N)=C(SCc2ccccc2)N1 (centres undefined) returned CYP2C9 activ 0, Cav32 inh -4.2, CYP2C19 inh 96.6*, CYP2C19 activ 0 and CYP2C9 inh 96.2*.
Cc1nnc(SCC(=O)Nc2ccc(S(=O)(=O)N3CCCC3)cc2)n1N was read as CYP2C9 activ 1, Cav32 inh -1.31, CYP2C19 inh -9.7, CYP2C19 activ 1.1 and CYP2C9 inh 4.6.
Screening C/C(N)=C(/C#N)C(=O)COC(=O)COc1ccc(Cl)cc1C returned CYP2C9 activ 1, Cav32 inh 0.532, CYP2C19 inh 20.6, CYP2C19 activ 0.8 and CYP2C9 inh 4.5.
For CCOC(=O)CNS(=O)(=O)c1ccc(S(=O)(=O)N2CCCC2)cc1 the results were CYP2C9 activ 0.9, Cav32 inh -0.0175, CYP2C19 inh 2.9, CYP2C19 activ 1 and CYP2C9 inh 14.7.
Screening COc1ccc2c(c1)Cc1sc(NC(=O)c3cccs3)nc1-2 returned CYP2C9 activ 0.2, Cav32 inh 0.211, CYP2C19 inh 70.5*, CYP2C19 activ 0.3 and CYP2C9 inh 84.8*.
Screening CN(C(=O)c1ccc2c(c1)C(=O)N(CCC1=CCCCC1)C2=O)C1CCCCC1 returned CYP2C9 activ 0.7, Cav32 inh -6.13*, CYP2C19 inh 39.3, CYP2C19 activ 0.6 and CYP2C9 inh 29.5.
Screening Cc1ccc(C)n1-c1ccc(C(=O)NCC2CCCO2)cc1 (centres undefined) returned CYP2C9 activ 0.8, Cav32 inh -0.106, CYP2C19 inh 57.9*, CYP2C19 activ 0.4 and CYP2C9 inh 18.0.
`CCc1nnc(NC(=O)CSc2nnc(CNc3cccc(Cl)c3)n2CC)s1` gave CYP2C9 activ 0.5, Cav32 inh -1.49, CYP2C19 inh 12.1, CYP2C19 activ 0.9 and CYP2C9 inh 48.5.
Screening O=C(Nc1ccc(Nc2ccccc2)cc1)c1ccc(Br)o1 returned CYP2C9 activ 0.5, CYP2C19 inh 28.7, CYP2C19 activ 0.7 and CYP2C9 inh 51.4*.
Cc1ccc(NC(=O)CN(C)CC(=O)Nc2c(C)cccc2C)c(Br)c1 was read as CYP2C9 activ 0.7, Cav32 inh 0.825, CYP2C19 inh 4.6, CYP2C19 activ 1 and CYP2C9 inh 30.1.
`C=CCOC(=O)C1=C[C@@H](c2coc3ccccc3c2=O)C[C@@H](OCCCCO)O1` gave Cav32 inh 0.754.
For CCN1C(=O)N[C@@H](c2cccs2)C(C(C)=O)=C1C the results were Cav32 inh 0.444.
COc1ccc(C2NC(=O)NC3=C2CCc2ccccc23)cc1 (centres undefined) was read as CYP2C9 activ 0.8, Cav32 inh -0.0908, CYP2C19 inh 80.7*, CYP2C19 activ 0.2 and CYP2C9 inh 16.1.
CCOC1(C(F)(F)F)NC(=O)N(Cc2ccc(OC)cc2)C1=O (centres undefined) was read as CYP2C9 activ 0.9, Cav32 inh -0.359, CYP2C19 inh 37.7, CYP2C19 activ 0.6 and CYP2C9 inh 14.5.
`CCCC[C@H]1C2=C3[C@@H](CC(C(=O)OC)=C[C@@H](C(=O)OC)[C@H]3C(C)(C)C2=O)n2c(=O)n(-c3ccccc3)c(=O)n21` gave Cav32 inh -0.444.
Screening CCCSc1nnc(Cn2c(=O)sc3ccccc32)n1C returned Cav32 inh -0.146.
O=C(Nc1cccc(C(F)(F)F)c1)c1cccnc1N1CCCC1 was read as CYP2C9 activ 3.4*, Cav32 inh -1.75, CYP2C19 inh 47.5, CYP2C19 activ 0.5 and CYP2C9 inh -239.1.
`CCN(CC)c1ccc(-c2nn3c(-c4cccnc4)nnc3s2)cc1` gave CYP2C9 activ 0.7, CYP2C19 inh 28.0, CYP2C19 activ 0.7 and CYP2C9 inh 26.7.
For COCC(C)NCc1ccccc1C (centres undefined) the results were CYP2C9 activ 0.2, Cav32 inh 0.126, CYP2C19 inh 26.0, CYP2C19 activ 0.7 and CYP2C9 inh 80.0*.
CCCc1[nH]nc2c1C(c1ccc(OCCN3CCOCC3)c(OCC)c1)C(C#N)=C(N)O2 (centres undefined) was read as CYP2C9 activ 0.7, Cav32 inh 0.00183, CYP2C19 inh -4.4, CYP2C19 activ 1 and CYP2C9 inh 26.8.
COCCn1c(SCC(=O)Nc2cccc(C(=O)OC)c2)nc2ccccc2c1=O was read as CYP2C9 activ 0.4, Cav32 inh -0.834, CYP2C19 inh 28.5, CYP2C19 activ 0.7 and CYP2C9 inh 55.6*.
